Experimental data as given in PubChem BioAssay (NCI).
This is part of a sample that, as a whole, favours compounds with a hit. Of some 79,000 tested, about 15% had one in any assay. No stated cut-off is given here; in the data, active means growth inhibition above about 70%; inactive means the rest. Where a SMILES comes first, the peptide text is derived from it.

How the values were obtained:
[1] = NCI Yeast Anticancer Drug Screen. Data for the rad50 strain (AID 155);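 further: 0% = growth of vehicle-only cultures of the same strain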; conditions: S. cerevisiae rad50 strain growth inhibition; at 50.0 µM; stronger effect = higher value
In short: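 Compounds were tested on a yeast strain with an engineered DNA damage repair alteration; the reported value is growth inhibition normalised to vehicle treatment.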

[2] = NCI Yeast Anticancer Drug Screen. Data for the mec2-1 strain (AID 157); conditions: S. cerevisiae mec2-1 strain, at 50.0 µM, stronger effect = higher value
In short: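 Growth inhibition is read against vehicle-treated controls after compound exposure of the mec2-1 yeast strain, which is defective in DNA damage repair or cell cycle control.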

[3] = NCI Yeast Anticancer Drug Screen. Data for the sgs1 mgt1 strain (AID 161);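 further: 0% = growth of cultures given vehicle only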; conditions: S. cerevisiae sgs1 mgt1 strain, at 50.0 µM, stronger effect = higher value
In short: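 Growth of a repair-deficient yeast mutant was monitored after compound treatment and expressed as inhibition relative to vehicle-treated cultures.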

[4] = NCI Yeast Anticancer Drug Screen. Data for the cln2 rad14 strain (AID 165);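 further: 0% = growth equal to vehicle treated cultures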; conditions: S. cerevisiae cln2 rad14 strain, at 50.0 µM, stronger effect = higher value
In short: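 Growth inhibition, relative to vehicle-treated controls, is the read-out. The test organism is a yeast strain with defined genetic alterations, cln2 rad14.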

[5] = NCI Yeast Anticancer Drug Screen. Data for the bub3 strain (AID 167); conditions: S. cerevisiae bub3 mutant strain, at 50.0 µM, stronger effect = higher value
In short: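 Growth of a checkpoint-deficient yeast mutant is measured after compound exposure. Values represent inhibition relative to vehicle.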

[6] = NCI Yeast Anticancer Drug Screen. Data for the mlh1 rad18 strain (AID 175); conditions: S. cerevisiae mlh1 rad18 strain growth inhibition; at 50.0 µM; stronger effect = higher value
In short: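 Cells of a genetically altered yeast strain, deficient in DNA damage repair, were treated with compound. Their growth was then compared with that of vehicle-treated cultures to give inhibition.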

Measured: growth inhibition

O=C1NN(c2ccccc2)C(=O)C2C3c4ccccc4C(c4ccccc43)C12 (stereo unspecified)
inactive: [1] 2.45% | [2] -6.8% | [3] 0.7% | [4] -3.3% | [5] -2.4% | [6] 2.85%

C=C(C(C)C)C1CC1
inactive: [1] 0.25% | [2] -18.2% | [3] -4.25% | [4] 3.5% | [5] -2.6% | [6] -11.8%

C=CCCCCCCCCO
inactive: [1] -12.1% | [2] -3.6% | [3] 8.3% | [4] -13% | [5] -10% | [6] -8.6%

CC(=O)OCC1(C)NC(=O)c2ccccc2O1 (stereo unspecified)
inactive: [1] 8.2% | [2] 20.2% | [3] 6.9% | [4] 8.15% | [5] 9.7% | [6] 22.4%

COc1ccc(NC(=O)CC(=O)N2N=C(N(CCC#N)c3ccccc3Cl)CC2c2ccccc2)cc1 (stereo unspecified)
inactive: [1] -13.4% | [2] -23.6% | [3] -1% | [4] 10.7% | [5] -4.55% | [6] -28.9%

Nc1ccc(S(=O)(=O)NC(=O)c2ccccc2)cc1
inactive: [1] 12.8% | [2] -7% | [3] 10.1% | [4] -26.9% | [5] -3% | [6] 0.2%

CCNC(=O)COc1ccc(Cl)cc1C(C)C
inactive: [1] -2.65% | [2] 7.75% | [3] 15.4% | [4] 18.8% | [5] -0.8% | [6] 0.7%

O=C(O)c1c(F)c(F)c(-c2c(F)c(F)c(C(=O)O)c(C(=O)O)c2F)c(F)c1C(=O)O
inactive: [1] 1.5% | [2] 5.5% | [3] -5% | [4] 7.05% | [5] 0.55% | [6] -6.45%

CCC(=O)Nc1cc(C)c(C)cc1C
inactive: [1] 4.75% | [2] -10.2% | [3] -2.2% | [4] -42% | [5] 6.6% | [6] -8.4%

N#CC(CCc1ccc([N+](=O)[O-])cc1)(CCc1ccc([N+](=O)[O-])cc1)C(N)=O
inactive: [1] 38.4% | [2] 19.4% | [3] 35.9% | [4] -14.2% | [5] 24.9% | [6] 49.2%

O=C1C(Cc2ccccc2)C(=O)N2c3ccccc3C=CC2N1c1ccccc1 (stereo unspecified)
inactive: [1] 13.2% | [2] 13.7% | [3] 4.6% | [4] 0.55% | [5] -10% | [6] 8.45%

COc1ccc(OCCO)cc1
inactive: [1] -10.4% | [2] -17.8% | [3] -6.85% | [4] -27.1% | [5] -22.1% | [6] -0.15%

CCOC(=O)c1n[nH]c(C)c1C/C(=N/O)c1ccccc1
inactive: [1] -14.3% | [2] -24.4% | [3] -8.25% | [4] -14.9% | [5] -14.9% | [6] -35.9%

O=[N+]([O-])C(C(Cl)=C(Cl)Cl)=C(n1nnc2ccccc21)n1nnc2ccccc21
inactive: [1] 40.6% | [2] 34.9% | [3] 25.3% | [4] 27.1% | [5] 19% | [6] 21.1%

Nc1cc(C(F)(F)F)cc(C(F)(F)F)c1
inactive: [1] -6.2% | [2] 1.6% | [3] -0.85% | [4] 16.6% | [5] -1.4% | [6] -10.4%

O=c1[nH][nH]c(=O)c2nc3c(nc12)c1nc2c(=O)[nH][nH]c(=O)c2nc1c1nc2c(=O)[nH][nH]c(=O)c2nc31
inactive: [1] -1.6% | [2] 21.4% | [3] 21.1% | [4] -2.55% | [5] -11.1% | [6] 8.2%

Cc1nc(N)nc(CCC(=O)Nc2cccc(C(F)(F)F)c2)c1-c1ccc(Cl)cc1
inactive: [1] 12.2% | [2] -2.9% | [3] 6.7% | [4] 7.45% | [5] -3.6% | [6] 11.1%

COC(=O)/C=C(/C)c1ccccc1
inactive: [1] 1.7% | [2] 2.3% | [3] 0.9% | [4] 5.65% | [5] 1.45% | [6] -3.5%

C/C(=N/O)c1ccc(O)cc1O
inactive: [1] -16.7% | [2] -1.2% | [3] 3.65% | [4] -8.6% | [5] 5.15% | [6] 13.8%

C=CCCCCCCCCC(=O)NCc1nc2ccccc2[nH]1
inactive: [1] 20.6% | [2] 21.6% | [3] 25.9% | [4] 1.15% | [5] 5.9% | [6] 69.1%

c1ccc(CC2CO2)cc1 (stereo unspecified)
inactive: [1] -2.7% | [2] -17.8% | [3] -1.4% | [4] -15.2% | [5] -0.2% | [6] -7.9%

c1ccc2c(c1)CCOC2
inactive: [1] -0.4% | [2] 5.9% | [3] 3.45% | [4] 6.5% | [5] 8.55% | [6] -3.1%

C/C=C1\C(=O)OC2CCN3CCC(COC(=O)C(C)(O)C(C)C1O)C23 (stereo unspecified)
inactive: [1] 11.2% | [2] -7.65% | [3] -24.6% | [4] -13.7% | [5] -46.5% | [6] -60.2%

C/C(=N/NC(N)=S)c1c[nH]c(=O)[nH]c1=O
inactive: [1] -3% | [2] -16.6% | [3] -4.45% | [4] -9.6% | [5] -5.95% | [6] -7.35%

COc1c(NC(=O)c2ccc([N+](=O)[O-])cc2)cccc1[N+](=O)[O-]
inactive: [1] 0.45% | [2] 14.3% | [3] 5.1% | [4] -0.2% | [5] 32.2% | [6] 20.4%

C=C1c2nc3ccccc3n2C=C(c2ccc(Cl)cc2)N1c1ccccc1
inactive: [1] -4.65% | [2] 23.4% | [3] -10.7% | [4] 9.7% | [5] -1.6% | [6] 33.5%

Oc1cc(CN2CCOCCOCCOCCOCC2)c(O)cc1CN1CCOCCOCCOCCOCC1
inactive: [1] 7.85% | [2] -11.8% | [3] 8.9% | [4] -49.1% | [5] -8.3% | [6] -14.1%

Cc1ccc2nc(N=C(N)N)[nH]c2c1
inactive: [1] -16.5% | [2] -33.1% | [3] 2.75% | [4] 1.1% | [5] -14.3% | [6] -12.6%

CC(=O)Oc1c(C(C)C)cccc1C(C)(C)C
inactive: [1] -10.8% | [2] -9.95% | [3] -1.1% | [4] -14.1% | [5] -34.1% | [6] -13.5%

CN(C)CCCNC(=S)S
inactive: [1] -17% | [2] -28.6% | [3] 5.25% | [4] 11.2% | [5] -22.1% | [6] -4.35%

OCC1C2C=CC(O2)[C@H]1CO (stereo partly specified)
inactive: [1] 1.65% | [2] -3.75% | [3] -11.8% | [4] -27.9% | [5] -24.9% | [6] -6.95%

CS(=O)c1ccc(/C=C2/C=Cc3ccccc32)cc1 (stereo unspecified)
inactive: [1] 32.8% | [2] 27.3% | [3] 30.5% | [4] 22.1% | [5] 48.7% | [6] 36%

Cc1ccc(S(=O)(=O)C23N=NC(C)(C)C2C2CCC3C2)cc1 (stereo unspecified)
inactive: [1] -8.4% | [2] -12% | [3] 1.1% | [4] -59.2% | [5] -50.3% | [6] 3.75%

Cc1nc2c(N3CCOCC3)ncnc2o1
inactive: [1] 5.15% | [2] -1.05% | [3] -5.5% | [4] -27.4% | [5] -15.3% | [6] 7.75%

O=C1NCCCCCC1S(=O)c1ccccc1 (stereo unspecified)
inactive: [1] -7.8% | [2] -10.2% | [3] -8.5% | [4] 28.6% | [5] -11.8% | [6] -11.8%

O=C(C#Cc1ccccc1)N1c2ccccc2CC1c1c[nH]c2ccccc12 (stereo unspecified)
inactive: [1] -7.25% | [2] -6.2% | [3] 0.7% | [4] 2.55% | [5] -2.8% | [6] -6.85%

O=c1cc(-c2ccccc2)[nH]c2[nH]n(-c3ccccc3)c(=O)c12
inactive: [1] 8.55% | [2] 14.2% | [3] 24.8% | [4] -10.2% | [5] -9.55% | [6] 16.4%

CC(C)CC(NC(=O)C(NC(=O)C(N)C(C)O)C(C)C)C(=O)O (stereo not drawn) (H-Thr-Val-Leu-OH; configuration not given here)
inactive: [1] 5.9% | [2] 3.1% | [3] 3.5% | [4] 5.95% | [5] 4.75% | [6] -1.5%

CC12CCC(C(S(=O)(=O)O)C1=O)C2(C)C (stereo unspecified) (tested in a mixture with another compound)
inactive: [1] -1.2% | [2] -15.1% | [3] -6.7% | [4] -5.7% | [5] -0.6% | [6] 0.55%

Cc1ccc2c(N(C)C)cc(N(C)C)nc2c1C
inactive: [1] -0.15% | [2] 4.4% | [3] -9.2% | [4] -48% | [5] -1.1% | [6] 15.5%

C1=C2CCc3ccc(o3)CCC(=C1)O2
inactive: [1] 7.55% | [2] 14.8% | [3] 10.2% | [4] -23.7% | [5] -0.05% | [6] 1.35%
